In the library only some 1.9% were active in any assay of this set; here they are far more common.
PKM2 act = increases activity of human pyruvate kinase M2 | P14618 | purified PKM2, Kinase-Glo ATP luminescence, activation; response scale: 0% is enzyme alone, no compound | Potency, µM (series often up to 57.5 µM), most hits filed as activators | 0.34% of 260,000 active | AID 1631; further: nearly all actives have a fitted effect of over 55% in size
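Kinase-Glo luminescence reports ATP generated from ADP (0.1 mM) and PEP (0.5 mM) by purified hPK-M2 after 1 h at room temperature, pH 7.2 imidazole buffer; intermediate enzyme activity allows detecting inhibitors and activators.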
Integrin act MD = activates integrin-mediated alleviation for muscular dystrophy. 0.064% of 350,000 active. Potency, µM (top dose mostly 38.3 µM), actives largely listed as activators. alpha7betagal myoblasts, beta-gal FDG fluorescence, 48 h; further: nearly all actives have a fitted effect of over 60% in size
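alpha7betagal+/- myoblasts (passage 13, 250/well) treated 48 h at 37C with compounds at 1:260 dilution of DMSO stock. Lysed, then beta-galactosidase activity read as FDG fluorescence (ex 480/em 540) after 30 min, with pre-read for autofluorescence.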
Pin1 inh = blocks the human prolyl isomerase Pin1; Pin1 FP peptide displacement, HiFluor488, 10 min; AID 504891; 0.009% of 390,000 active; Potency, µM (top dose mostly 115 µM), usual class: inhibitors; Q13526; active means well fitted inhibition curve with a large enough effect in the polarisation, with a control signal flat, not every such curve was filed as active; inconclusive means small, poorly fitted or top-dose-only effect, or effect the other way, or a change in a side signal; inactive means no such curve, though single readings can be large or run the other way; the % refers to the polarisation
ClpP mod = qHTS Assay for Activators of ClpP | ATP-dependent Clp protease proteolytic subunit (Bacillus subtilis (strain 168)), P80244 | purified B. subtilis ClpP, FRET peptide cleavage, 20 min | Potency, µM (top dose mostly 57.5 µM) | 1.9% of 340,000 active; active means well fitted falling curve with a large enough effect; inconclusive means small, poorly fitted or top-dose-only effect; inactive means no such curve, though single readings can be large or run the other way; further: the source files actives as falling curves though it sought activators and does not explain the sign; nearly all actives have a fitted effect of over 65% in size
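ClpP 10 microg/mL final, pH 8 Tris/KCl buffer with BSA, glycerol, Tween-20; compound pinned in; FRET-FV substrate; RT 20 min; Ex320/Em430; ΔFRET vs ADEP 5.8 microM, DMSO, no enzyme.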
USP2a inh = USP2a (human) protease inhibition. Potency, µM (titrated, usually from 38.3 µM), actives largely listed as inhibitors. 0.01% of 330,000 active. USP2 core, Ub-CHOP2 coupled fluorogenic reporter, 485/531. AID 463254
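Deubiquitinase activity read as fluorescence (485/531 nm) after Ub-CHOP2 cleavage activates the enterokinase reporter on its substrate; USP2 core 10nM, Ub-CHOP2 and substrate 25nM each, 30min compound preincubation then 60min RT; data normalized to NEM, curves fitted.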
IL2 activator = activates IL-2 in a cell-based reporter assay; activation, % (series mostly up to about 46 µM); 0.065% of 360,000 active; AID 652025; IL-2 activation reporter assay, cell-based qHTS; stimulated with anti-CD3/CD4/CD28 beads; in transgenic mouse T cells; in the data active means activation above about 50%; inconclusive means mostly about 30% to 49%
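Unstimulated transgenic mouse T cells, 750 per well, received compound and, after 60 minutes, anti-CD3/anti-CD4 bead plus anti-CD28 stimulation. EGFP and DsRed were quantified after 18 hours.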
A number is an active result; – = inactive; ? = inconclusive; · = no result shown; [ ] = another dose, or the depositor's remark. Unless noted, the call rests on the fitted dose curve; in most records, active means well fitted curve in the direction sought with a large enough effect; inconclusive means small, poorly fitted or top-dose-only effect, or another doubt; inactive means no such curve, though single readings can be large; an effect the other way counts as inactive or inconclusive.

SMILES | PKM2 act | Integrin act MD | Pin1 inh | ClpP mod | USP2a inh | IL2 activator
COCc1cc(C)nc(N2CCNCC2)c1C#N | – | – | – | 15.8µM | – | –
COc1ccc(NC(=O)c2c(NC(=O)CNCc3ccco3)sc3c2CCC3)c(OC)c1 | – | – | – | ? | – | –
COc1ccc(N2C(=O)c3ccccc3NC2c2ccc(OC)c(Cn3nnc4ccccc43)c2)cc1 (stereo unspecified) | – | – | – | 31.6µM | – | –
COc1ccc(NC2CCCN(C(=O)CCN3CCCC3=O)C2)cc1 (stereo unspecified) | – | – | – | – | – | –
Cc1ccc(NC(=O)CCc2c(C)nc3cc(-c4ccccc4)nn3c2C)cc1F | · | · | – | 28µM | · | ·
COC(=O)C1=CN(CC2CCCO2)C=C(C(=O)OC)C1c1cc(OC)c(OC)c(OC)c1 (stereo unspecified) | ? | – | – | 25.1µM | · | –
Cc1cccc(CSc2ncnc3c2cnn3Cc2ccccc2)c1 | ? | – | – | – | – | –
Cc1ccc(OC(=O)CSc2nnc(-c3ccc4c(c3)OCO4)o2)cc1 | · | · | – | – | · | ·
C/C=C/C(=O)[C@@H](C)[C@@H](/C=C/C[Si](C)(C)C)c1ccccc1 | · | · | – | · | · | ·
CCc1ccc(N2CC(C(=O)N3CCN(c4ccccn4)CC3)CC2=O)cc1 (stereo unspecified) | · | – | – | 28µM | – | –
O=[N+]([O-])c1cc(Cl)ccc1Nc1nc(Nc2ccc(Cl)cc2[N+](=O)[O-])nc(N2CCOCC2)n1 | · | · | – | – | · | ·
O=[N+]([O-])c1ccc2nc(CO)[nH]c2c1 | · | · | · | – | · | ·
O=C(Cc1cccs1)Nc1cccc(-c2nc3cc4ccccc4cc3[nH]2)c1 | – | – | – | 28µM | – | –
CSc1ccc(/C=N/N2CCN(Cc3ccc(C)cc3C)CC2)cc1 | – | – | – | – | – | –
CCOc1ccc(NC(=O)CSc2nnnn2C2CC2)cc1S(=O)(=O)N1CCCC1 | · | – | – | – | – | –
CCOc1ccc(-c2cc(NC(=O)c3ccccc3)c(C(=O)OC)s2)cc1 | · | · | – | 35µM | · | ·
COc1ccc(NC(=O)CN(c2ccc([N+](=O)[O-])cc2)S(=O)(=O)c2ccccc2)c(OC)c1 | – | – | – | – | – | –
Cn1c(/C=N/n2cnnc2)nc2ccccc21 | – | – | – | 14µM | – | –
CCC(=O)NC(c1cc(Cl)c2cccnc2c1O)c1cccn1C (stereo unspecified) | · | · | – | · | · | ·
CN(Cc1ccccc1)C(=O)c1c[nH]c2ccc(S(=O)(=O)N3CCOCC3)cc2c1=O | – | – | – | 32µM | – | –
CCOC(=O)[C@@H](C)N(C(=O)OC(C)(C)C)S(=O)(=O)N(Cc1ccccc1)[C@@H](C(=O)OC)C(C)C | · | · | · | – | · | ·
CCCCn1c(NC(=O)c2ccccc2Cl)c(C#N)c2nc3ccccc3nc21 | – | – | ? | – | – | –
Cc1cc2c(s1)c1cnn(Cc3cc(F)c(F)c(F)c3)c(=O)c1n2C | · | · | – | · | · | ·
O=S(=O)(c1ccc(N2CCOCC2)nc1)N1CCOCC1 | – | – | – | – | – | –
CC(=O)N1CCN(c2nc(-c3ccc(Br)cc3)cs2)CC1 | · | · | – | · | · | ·
SMILES | PKM2 act | Integrin act MD | Pin1 inh | ClpP mod | USP2a inh | IL2 activator
CC(=O)NC(c1ccco1)c1cc(Cl)c2ccc(N(C)C)nc2c1O (stereo unspecified) | · | · | · | · | – | ·
Cc1nc(N2CCOCC2)c2nc(-c3ccccc3)n(CCCN3CCOCC3)c2n1 | – | · | · | · | · | ·
CC1CCN2c3cc(Cl)ccc3CC3(C(=O)OC(C)(C)OC3=O)C2C1 (stereo unspecified) | · | · | – | – | · | ·
CC1=C(C(=O)Nc2ccc(Cl)cc2)C(c2ccccc2C)n2ncc(C(=O)Nc3ccc(C)cc3)c2N1 (stereo unspecified) | · | · | – | 32µM | · | ·
CN(C)c1cccc(-c2cnc(N3CCC(C(N)=O)CC3)nc2)c1 | · | · | – | · | · | ·
O=C(O)c1cc(O)ccc1O | · | · | – | – | · | –
CCOc1ccc(N2CC(C(=O)N3CCN(c4ccccn4)CC3)CC2=O)cc1 (stereo unspecified) | · | – | – | 20µM | – | –
O=C(NCc1ccc(F)cc1)n1cc(P(=S)(c2ccccc2)c2ccccc2)c2ccccc21 | · | · | – | · | · | ·
COc1ccccc1NS(=O)(=O)c1cc(NC(=O)Nc2ccccc2)ccc1N1CCCCC1 | – | – | – | 25µM | – | –
O=S(=O)(c1ccccc1C(F)(F)F)N1CCN(c2nc(-c3ccccc3)nc3ccccc23)CC1 | · | · | – | – | · | ·
Cc1nnc(N2C(=O)c3cccc4cccc(c34)C2=O)s1 | – | – | – | 28µM | – | –
Cc1cc(=O)oc2cc(OCC(=O)N3CCOCC3)ccc12 | – | – | ? | 15.8µM | – | –
CCCN1CCN(C(c2cc3cc4c(cc3[nH]c2=O)OCO4)c2nnnn2C(C)(C)C)CC1 (stereo unspecified) | – | – | – | ? | – | –
CCN(CC)S(=O)(=O)c1ccc(NC(=O)CCc2c(C)nc3cc(-c4ccc(Cl)cc4)nn3c2C)cc1 | · | · | – | 16µM | · | ·
O=C1NN(c2ccccc2)C(=O)/C1=C\c1ccccc1OCC(=O)N1CCOCC1 | 10µM | – | ? | – | – | –
CC1=CC(c2ccccc2)n2nc(N3C(=O)CCC3=O)nc2N1 (stereo unspecified) | – | – | – | 28µM | – | –
O=C(CN(Cc1ccccc1)S(=O)(=O)c1ccc(Br)cc1)NCC1CCCO1 (stereo unspecified) | – | – | – | 25µM | – | –
Cc1cc(NS(=O)(=O)c2ccc3c(c2)CCC(=O)N3)ccc1F | · | · | – | · | · | ·
CC(C)C(=O)Nc1ccc(/C=C2\C=Cc3ccccc32)cc1 | · | · | · | – | · | ·
CCCNC(=O)CN1C(=O)c2c(c3ccccc3n2C)C1c1ccc(OC)cc1 (stereo unspecified) | · | · | – | 28µM | · | ·
CCn1cc(C(=O)OCC(=O)N2C(C)CCCC2C)c(=O)c2ccc(C)nc21 (stereo unspecified) | – | – | – | 15.8µM | – | –
Cc1ccc(C(=O)Nc2ccc(C)c(S(=O)(=O)Nc3ccccc3Cl)c2)s1 | – | – | – | – | – | –
Cc1ccc(N=Nc2c(O)[nH]c3ccc(F)cc23)cc1 | – | – | ? | – | ? | 269
CC(C)(C)NC(=O)CN(C(=O)c1ccc(CN2CCOCC2)o1)c1ccc2c(c1)OCCO2 | – | – | – | 13µM | – | –
COc1ccc(-c2cc(-c3cccs3)c(C#N)c(SCC(=O)NCc3ccccc3OC)n2)cc1 | – | – | – | 40µM | – | –
CCc1nc(N)c(C#N)c(-c2cccnc2)c1C | – | – | – | – | – | –

Bioassay records as filed in PubChem BioAssay.
